PubChem BioAssay (NCI)
This is part of a sample that, as a whole, favours compounds with a hit. Of some 83,000 tested, about 20% had one in any assay.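 Step 1: grow cells in 96-well plates. Step 2: add test compound at a single concentration. Step 3: incubate 48 h. Step 4: record percent growth.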 Activity calls are given as the source filed them. Rule for the calls: active = growth percent below 10; inactive = the rest.

Columns and labels:
Assay in all cases: NCI-60 one-dose screen, 48 h (100 = growth as untreated, 0 = no growth, -100 = all killed)
Settings in all cases: 10 µM unless noted
SR leukemia = tested on: SR leukemia
RPMI-8226 leukemia = tested on: RPMI-8226 leukemia
OVCAR-8 ovarian = tested on: OVCAR-8 ovarian
OVCAR-5 ovarian = tested on: OVCAR-5 ovarian
OVCAR-4 ovarian = tested on: OVCAR-4 ovarian
SK-OV-3 ovarian = tested on: SK-OV-3 ovarian
IGROV1 ovarian = tested on: IGROV1 ovarian
HS 578T breast = tested on: HS 578T breast
NCI/ADR-RES ovarian = tested on: NCI/ADR-RES ovarian
OVCAR-3 ovarian = tested on: OVCAR-3 ovarian

Measured: growth

O=c1oc2ccc(-c3ccc(F)cc3F)cc2c(=O)n1-c1ccc(Br)cc1F
inactive: SR leukemia 85.1% | RPMI-8226 leukemia 31.6% | OVCAR-8 ovarian 69.5% | OVCAR-5 ovarian 108% | OVCAR-4 ovarian 78.7% | SK-OV-3 ovarian 63.9% | IGROV1 ovarian 58.3% | HS 578T breast 47.2% | NCI/ADR-RES ovarian 75.3%

Cc1ccc(Nc2nc(SC(C)C)nc(-c3ccccc3)c2C#N)cc1
inactive: SR leukemia 102% | RPMI-8226 leukemia 99% | OVCAR-8 ovarian 97% | OVCAR-5 ovarian 81.8% | OVCAR-4 ovarian 87.3% | SK-OV-3 ovarian 96.2% | IGROV1 ovarian 91% | HS 578T breast 87.8% | NCI/ADR-RES ovarian 92.2%

N#C/C(=N\Nc1ccc(F)cc1)C(=O)Nc1cc(-c2ccccc2)nn1-c1ccccc1
active: OVCAR-4 ovarian 1.96% | SK-OV-3 ovarian -14.8% | NCI/ADR-RES ovarian 3.07%
inactive: SR leukemia 24.1% | RPMI-8226 leukemia 11.9% | OVCAR-8 ovarian 11% | OVCAR-5 ovarian 19.8% | OVCAR-3 ovarian 11.2% | HS 578T breast 25.9%

CC[C@]12C=CCN3CC[C@]4(C(=C(C(=O)OC)C1)Nc1cc5c(cc14)[C@@H]1[C@H](O5)[C@@H](O)[C@@]4(CC)CC(C(=O)OC)=C5Nc6cc(O)ccc6[C@@]56CCN1C46)C32 (some centres not stated)
inactive: OVCAR-8 ovarian 19.4% | OVCAR-5 ovarian 20.7% | OVCAR-4 ovarian 15.4% | SK-OV-3 ovarian 24.1%
active: SR leukemia 5.68% | RPMI-8226 leukemia -10.2% | IGROV1 ovarian -2.81% | HS 578T breast -7% | NCI/ADR-RES ovarian 2.99%

O=S(=O)(Oc1ccc(-c2cn3ccoc3n2)cc1)c1cccc(C(F)(F)F)c1
inactive: SR leukemia 100% | RPMI-8226 leukemia 94.4% | OVCAR-8 ovarian 101% | OVCAR-5 ovarian 103% | OVCAR-4 ovarian 102% | SK-OV-3 ovarian 117% | IGROV1 ovarian 106% | HS 578T breast 98.6% | NCI/ADR-RES ovarian 106%

O=S(=O)(Oc1ccc(-c2cn3ccoc3n2)cc1)C1CCCCC1
inactive: SR leukemia 85.6% | RPMI-8226 leukemia 93.3% | OVCAR-8 ovarian 100% | OVCAR-5 ovarian 102% | OVCAR-4 ovarian 107% | SK-OV-3 ovarian 102% | IGROV1 ovarian 108% | HS 578T breast 102% | NCI/ADR-RES ovarian 97.8%

O=C1[C@H]2Cc3c([nH]c4ccccc34)[C@H](c3ccc(Br)cc3)N2C(=O)CN1C1CCN(CC2CCCCC2)CC1
inactive: RPMI-8226 leukemia 43.2% | OVCAR-8 ovarian 85.4% | OVCAR-5 ovarian 106% | SK-OV-3 ovarian 87.9% | IGROV1 ovarian 82.2% | HS 578T breast 78% | NCI/ADR-RES ovarian 75.2%
active: SR leukemia -12.7%
